Laboratory results as given in publication PMC7862700, “An all-to-all approach to the identification of sequence-specific readers for epigenetic DNA modifications on cytosine”.

Key:
Assay in all cases: DAPPL (digital affinity profiling via proximity ligation, sequencing); 10 mM Tris-HCl pH 7.5, 50 mM NaCl, 1 mM DTT, 4% glycerol, room temperature, 30 min; GST-TFs on glutathione beads, 16-mer random dsDNA library, 0.1% formaldehyde crosslink after washing; high values mean tight binding
FLI1 = molecular target: T1, FLI1 (Homo sapiens, UniProt Q01543 1-452); conditions: protein: recombinant; tags: N-terminal GST; dsDNA, one strand shown
T1 sequence: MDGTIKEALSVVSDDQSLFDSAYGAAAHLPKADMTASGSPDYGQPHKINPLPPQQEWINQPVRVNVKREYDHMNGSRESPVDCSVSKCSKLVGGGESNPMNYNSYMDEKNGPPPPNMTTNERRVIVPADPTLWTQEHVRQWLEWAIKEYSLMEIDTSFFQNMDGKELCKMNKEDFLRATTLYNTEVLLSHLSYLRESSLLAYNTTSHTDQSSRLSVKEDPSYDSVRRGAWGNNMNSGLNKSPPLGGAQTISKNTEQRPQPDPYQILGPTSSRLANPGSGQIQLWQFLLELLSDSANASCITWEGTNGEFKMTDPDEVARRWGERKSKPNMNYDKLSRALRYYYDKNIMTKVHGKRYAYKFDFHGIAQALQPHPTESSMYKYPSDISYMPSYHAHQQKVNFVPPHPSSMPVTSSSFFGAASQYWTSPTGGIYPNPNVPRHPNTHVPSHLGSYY
Outline: (§1)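 Binding signal is defined as a hexamer's read frequency for one factor over its frequency for the tag-only sample. To obtain reads, GST-fused human transcription factors were expressed in yeast, captured on glutathione beads, barcoded with DNA and pooled with that sample. Pools met 200 nmole of a 16-mer random double-stranded DNA library in Tris/NaCl/DTT/glycerol buffer for 30 min at room temperature before washing, 0.1% formaldehyde crosslinking, proximity ligation (BsaI/T4 ligase, 1 h, 37 °C), PCR and Illumina NextSeq500 sequencing.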

ELK1 = molecular target: T2, ELK1 (Homo sapiens, UniProt P19419 1-428); conditions: protein: recombinant; tags: N-terminal GST; dsDNA, one strand shown
T2 sequence: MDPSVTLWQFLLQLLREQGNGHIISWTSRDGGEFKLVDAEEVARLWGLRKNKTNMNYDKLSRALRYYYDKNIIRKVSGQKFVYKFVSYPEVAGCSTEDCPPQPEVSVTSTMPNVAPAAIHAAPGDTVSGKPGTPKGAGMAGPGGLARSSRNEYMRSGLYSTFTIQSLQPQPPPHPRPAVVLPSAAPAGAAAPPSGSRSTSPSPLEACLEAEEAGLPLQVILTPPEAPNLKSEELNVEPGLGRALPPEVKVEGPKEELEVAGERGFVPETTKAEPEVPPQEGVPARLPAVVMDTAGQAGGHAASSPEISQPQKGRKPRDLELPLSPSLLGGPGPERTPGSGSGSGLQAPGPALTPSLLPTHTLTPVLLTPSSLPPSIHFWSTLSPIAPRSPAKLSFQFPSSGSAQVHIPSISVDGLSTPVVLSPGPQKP
Outline: as §1

GABPA = molecular target: T3, GABPA (Homo sapiens, UniProt Q06546 1-454); conditions: protein: recombinant; tags: N-terminal GST; dsDNA, one strand shown
T3 sequence: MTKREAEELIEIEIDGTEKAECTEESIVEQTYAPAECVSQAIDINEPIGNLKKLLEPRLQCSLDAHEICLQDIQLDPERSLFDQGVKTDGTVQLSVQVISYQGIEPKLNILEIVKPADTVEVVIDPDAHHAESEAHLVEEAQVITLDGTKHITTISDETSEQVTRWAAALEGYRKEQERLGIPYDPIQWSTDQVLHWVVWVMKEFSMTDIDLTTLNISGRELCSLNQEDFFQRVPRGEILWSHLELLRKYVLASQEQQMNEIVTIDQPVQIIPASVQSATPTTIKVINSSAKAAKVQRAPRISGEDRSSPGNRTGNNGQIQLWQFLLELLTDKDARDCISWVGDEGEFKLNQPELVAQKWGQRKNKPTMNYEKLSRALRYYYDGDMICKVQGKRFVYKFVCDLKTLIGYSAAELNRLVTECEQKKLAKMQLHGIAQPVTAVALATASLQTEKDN
Outline: as §1

ERG = molecular target: T4, ERG (Homo sapiens, UniProt P11308 1-479); conditions: protein: recombinant; tags: N-terminal GST; dsDNA, one strand shown
T4 sequence: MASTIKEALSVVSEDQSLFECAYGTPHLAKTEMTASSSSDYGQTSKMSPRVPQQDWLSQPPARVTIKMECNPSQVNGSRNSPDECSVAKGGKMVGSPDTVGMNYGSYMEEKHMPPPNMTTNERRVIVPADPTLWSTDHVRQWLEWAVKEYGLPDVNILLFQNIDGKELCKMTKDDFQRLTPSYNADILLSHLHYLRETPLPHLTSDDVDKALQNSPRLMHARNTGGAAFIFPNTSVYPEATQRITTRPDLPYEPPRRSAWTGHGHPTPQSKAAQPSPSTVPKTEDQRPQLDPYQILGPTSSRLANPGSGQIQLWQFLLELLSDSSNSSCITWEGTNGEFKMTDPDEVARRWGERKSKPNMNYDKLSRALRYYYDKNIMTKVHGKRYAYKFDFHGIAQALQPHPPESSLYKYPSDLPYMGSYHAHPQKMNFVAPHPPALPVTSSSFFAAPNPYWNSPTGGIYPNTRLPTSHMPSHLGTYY
Outline: as §1

ELF1 = ELF1 (Homo sapiens, UniProt P32519 1-619); conditions: protein: recombinant; tags: N-terminal GST; dsDNA, one strand shown
Outline: as §1

EHF = molecular target: T5, EHF (Homo sapiens, UniProt Q9NZC4 1-300); conditions: protein: recombinant; tags: N-terminal GST; dsDNA, one strand shown
T5 sequence: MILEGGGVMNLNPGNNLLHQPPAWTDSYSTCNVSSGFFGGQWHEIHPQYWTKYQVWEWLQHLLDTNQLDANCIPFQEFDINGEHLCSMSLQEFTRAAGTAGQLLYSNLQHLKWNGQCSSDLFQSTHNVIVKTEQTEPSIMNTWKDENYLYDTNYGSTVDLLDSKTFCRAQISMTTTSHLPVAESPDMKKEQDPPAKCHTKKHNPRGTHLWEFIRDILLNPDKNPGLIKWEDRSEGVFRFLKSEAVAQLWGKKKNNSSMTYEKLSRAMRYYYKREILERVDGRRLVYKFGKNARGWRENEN
Outline: as §1

SPI1 = SPI1 (Homo sapiens, UniProt P17947 1-270); conditions: protein: recombinant; tags: N-terminal GST; dsDNA, one strand shown
Outline: as §1

SPIB = SPIB (Homo sapiens, UniProt Q01892 1-262); conditions: protein: recombinant; tags: N-terminal GST; dsDNA, one strand shown
Outline: as §1

ELK3 = molecular target: T6, ELK3 (Homo sapiens, UniProt P41970 1-407); conditions: protein: recombinant; tags: N-terminal GST; dsDNA, one strand shown
T6 sequence: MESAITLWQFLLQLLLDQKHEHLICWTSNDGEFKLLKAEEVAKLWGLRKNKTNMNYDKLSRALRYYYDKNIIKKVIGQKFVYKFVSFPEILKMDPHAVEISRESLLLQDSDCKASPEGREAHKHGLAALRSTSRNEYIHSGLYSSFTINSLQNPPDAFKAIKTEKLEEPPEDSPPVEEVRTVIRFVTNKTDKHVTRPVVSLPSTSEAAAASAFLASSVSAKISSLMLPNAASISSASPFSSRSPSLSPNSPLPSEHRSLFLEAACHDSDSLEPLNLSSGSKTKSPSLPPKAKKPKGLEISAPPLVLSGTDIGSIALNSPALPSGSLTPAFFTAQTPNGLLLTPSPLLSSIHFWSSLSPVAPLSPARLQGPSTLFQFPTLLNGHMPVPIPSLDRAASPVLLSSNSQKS
Outline: as §1

FEV = molecular target: T7, FEV (Homo sapiens, UniProt Q99581 1-238); conditions: protein: recombinant; tags: N-terminal GST; dsDNA, one strand shown
T7 sequence: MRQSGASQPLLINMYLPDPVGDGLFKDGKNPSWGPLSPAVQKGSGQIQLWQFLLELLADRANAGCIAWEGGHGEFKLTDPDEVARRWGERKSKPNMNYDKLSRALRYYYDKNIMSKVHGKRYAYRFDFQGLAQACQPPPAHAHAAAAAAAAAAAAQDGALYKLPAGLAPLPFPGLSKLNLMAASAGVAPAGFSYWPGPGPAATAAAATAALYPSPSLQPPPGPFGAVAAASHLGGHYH
Outline: as §1

ETV5 = ETV5 (Homo sapiens, UniProt P41161 1-510); conditions: protein: recombinant; tags: N-terminal GST; dsDNA, one strand shown
Outline: as §1

HSF1 = HSF1 (Homo sapiens, UniProt Q00613 1-529); conditions: protein: recombinant; tags: N-terminal GST; chain copies: 3; dsDNA, one strand shown
Outline: as §1

SPIC = molecular target: T8, SPIC (Homo sapiens, UniProt Q8N5J4 1-248); conditions: protein: recombinant; tags: N-terminal GST; dsDNA, one strand shown
T8 sequence: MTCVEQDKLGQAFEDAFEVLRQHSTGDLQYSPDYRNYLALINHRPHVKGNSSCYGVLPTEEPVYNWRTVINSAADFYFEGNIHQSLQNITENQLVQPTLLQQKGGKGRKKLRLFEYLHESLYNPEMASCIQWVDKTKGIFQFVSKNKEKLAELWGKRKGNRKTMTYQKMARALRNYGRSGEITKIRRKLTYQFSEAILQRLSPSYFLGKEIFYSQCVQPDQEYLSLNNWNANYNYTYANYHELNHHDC
Outline: as §1

ELF4 = ELF4 (Homo sapiens, UniProt Q99607 1-663); conditions: protein: recombinant; tags: N-terminal GST; dsDNA, one strand shown
Outline: as §1

ELK4 = molecular target: T9, ELK4 (Homo sapiens, UniProt P28324-2 1-405); conditions: protein: recombinant; tags: N-terminal GST; dsDNA, one strand shown
T9 sequence: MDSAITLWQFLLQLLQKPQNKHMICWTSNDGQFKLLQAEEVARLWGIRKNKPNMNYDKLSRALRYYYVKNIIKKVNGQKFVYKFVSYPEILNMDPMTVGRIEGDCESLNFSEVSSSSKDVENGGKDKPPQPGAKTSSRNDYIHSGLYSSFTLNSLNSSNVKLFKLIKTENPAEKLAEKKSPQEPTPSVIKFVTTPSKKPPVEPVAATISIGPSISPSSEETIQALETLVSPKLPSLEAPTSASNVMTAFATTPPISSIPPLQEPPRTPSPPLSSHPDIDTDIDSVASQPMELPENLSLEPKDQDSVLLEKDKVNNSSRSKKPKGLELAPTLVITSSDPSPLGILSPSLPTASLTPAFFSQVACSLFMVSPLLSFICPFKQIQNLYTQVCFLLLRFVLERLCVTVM
Outline: as §1

ETV2 = molecular target: T10, ETV2 (Homo sapiens, UniProt O00321 1-342); conditions: protein: recombinant; tags: N-terminal GST; dsDNA, one strand shown
T10 sequence: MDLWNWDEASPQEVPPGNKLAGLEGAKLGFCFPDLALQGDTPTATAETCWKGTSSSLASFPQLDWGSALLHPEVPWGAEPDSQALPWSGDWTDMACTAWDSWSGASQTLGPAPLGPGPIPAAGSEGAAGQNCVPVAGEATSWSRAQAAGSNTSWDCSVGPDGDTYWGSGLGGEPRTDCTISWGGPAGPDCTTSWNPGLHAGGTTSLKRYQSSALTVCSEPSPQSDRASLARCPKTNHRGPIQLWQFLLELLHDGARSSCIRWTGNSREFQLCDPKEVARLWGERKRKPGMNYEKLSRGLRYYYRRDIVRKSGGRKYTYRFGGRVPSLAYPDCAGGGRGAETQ
Outline: as §1

ELF3 = molecular target: T11, ELF3 (Homo sapiens, UniProt P78545 1-371); conditions: protein: recombinant; tags: N-terminal GST; dsDNA, one strand shown
T11 sequence: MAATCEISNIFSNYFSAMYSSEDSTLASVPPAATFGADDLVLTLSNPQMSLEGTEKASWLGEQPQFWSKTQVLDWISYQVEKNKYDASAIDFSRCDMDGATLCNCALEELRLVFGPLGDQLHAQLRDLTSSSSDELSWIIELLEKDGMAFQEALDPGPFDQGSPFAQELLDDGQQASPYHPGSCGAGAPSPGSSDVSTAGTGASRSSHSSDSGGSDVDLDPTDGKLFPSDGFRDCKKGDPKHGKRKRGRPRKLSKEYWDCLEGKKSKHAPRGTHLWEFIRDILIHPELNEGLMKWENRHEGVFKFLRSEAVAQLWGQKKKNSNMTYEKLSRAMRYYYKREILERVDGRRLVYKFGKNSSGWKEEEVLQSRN
Outline: as §1

CRX = CRX (Homo sapiens, UniProt O43186 1-299); conditions: protein: recombinant; tags: N-terminal GST; dsDNA, one strand shown
Outline: as §1

ETV1 = ETV1 (Homo sapiens, UniProt P50549 1-477); conditions: protein: recombinant; tags: N-terminal GST; dsDNA, one strand shown
Outline: as §1

Sequence of ETV1 (P50549 whole entry): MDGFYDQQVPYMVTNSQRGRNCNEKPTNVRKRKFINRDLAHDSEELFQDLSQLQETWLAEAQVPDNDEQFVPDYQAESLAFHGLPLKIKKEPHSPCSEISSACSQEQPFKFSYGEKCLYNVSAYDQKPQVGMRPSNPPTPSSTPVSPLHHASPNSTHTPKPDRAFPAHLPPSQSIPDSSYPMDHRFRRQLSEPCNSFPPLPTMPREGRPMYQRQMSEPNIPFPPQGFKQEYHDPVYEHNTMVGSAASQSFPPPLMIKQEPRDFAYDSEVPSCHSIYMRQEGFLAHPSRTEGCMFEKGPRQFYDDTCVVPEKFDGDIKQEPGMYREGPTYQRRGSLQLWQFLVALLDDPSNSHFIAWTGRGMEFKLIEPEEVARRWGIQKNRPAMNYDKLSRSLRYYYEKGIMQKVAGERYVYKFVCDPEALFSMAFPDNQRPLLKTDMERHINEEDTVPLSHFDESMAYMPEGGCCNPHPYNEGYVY
Sequence of ELF4 (Q99607 whole entry): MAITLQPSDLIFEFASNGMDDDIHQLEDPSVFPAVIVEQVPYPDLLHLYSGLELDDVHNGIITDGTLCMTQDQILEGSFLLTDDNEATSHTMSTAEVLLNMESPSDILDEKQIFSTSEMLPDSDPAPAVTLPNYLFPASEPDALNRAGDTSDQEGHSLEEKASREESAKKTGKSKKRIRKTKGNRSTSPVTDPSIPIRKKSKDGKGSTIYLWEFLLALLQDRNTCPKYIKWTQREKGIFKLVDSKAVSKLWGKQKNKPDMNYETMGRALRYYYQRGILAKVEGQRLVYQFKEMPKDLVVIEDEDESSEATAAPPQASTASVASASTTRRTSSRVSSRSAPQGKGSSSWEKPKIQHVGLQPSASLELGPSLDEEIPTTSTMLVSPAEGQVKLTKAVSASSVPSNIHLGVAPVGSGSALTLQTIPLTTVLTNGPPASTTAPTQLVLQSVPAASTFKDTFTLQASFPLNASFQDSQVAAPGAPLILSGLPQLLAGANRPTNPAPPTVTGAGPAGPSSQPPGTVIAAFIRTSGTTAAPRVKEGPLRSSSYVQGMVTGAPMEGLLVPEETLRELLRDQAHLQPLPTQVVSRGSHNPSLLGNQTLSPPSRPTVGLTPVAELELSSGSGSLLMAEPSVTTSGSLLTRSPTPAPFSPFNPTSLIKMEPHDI
Sequence of ELF1 (P32519 whole entry): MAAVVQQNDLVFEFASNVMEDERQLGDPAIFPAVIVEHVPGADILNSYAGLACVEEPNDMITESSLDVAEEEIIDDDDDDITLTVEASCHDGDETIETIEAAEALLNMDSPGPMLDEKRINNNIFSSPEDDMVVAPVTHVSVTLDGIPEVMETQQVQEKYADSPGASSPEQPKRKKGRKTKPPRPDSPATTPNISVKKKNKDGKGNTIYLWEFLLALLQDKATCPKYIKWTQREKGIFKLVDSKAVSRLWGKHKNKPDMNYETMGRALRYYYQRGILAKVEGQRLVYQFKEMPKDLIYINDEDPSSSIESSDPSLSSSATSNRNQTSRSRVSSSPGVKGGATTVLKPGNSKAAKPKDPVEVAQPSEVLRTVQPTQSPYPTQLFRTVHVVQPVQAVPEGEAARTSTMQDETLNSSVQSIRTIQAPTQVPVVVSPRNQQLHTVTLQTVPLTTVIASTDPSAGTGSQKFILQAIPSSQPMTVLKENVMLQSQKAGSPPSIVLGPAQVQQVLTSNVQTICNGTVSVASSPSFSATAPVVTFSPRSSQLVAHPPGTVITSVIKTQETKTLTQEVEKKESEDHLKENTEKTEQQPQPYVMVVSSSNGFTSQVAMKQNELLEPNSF
Sequence of ETV5 (P41161 whole entry): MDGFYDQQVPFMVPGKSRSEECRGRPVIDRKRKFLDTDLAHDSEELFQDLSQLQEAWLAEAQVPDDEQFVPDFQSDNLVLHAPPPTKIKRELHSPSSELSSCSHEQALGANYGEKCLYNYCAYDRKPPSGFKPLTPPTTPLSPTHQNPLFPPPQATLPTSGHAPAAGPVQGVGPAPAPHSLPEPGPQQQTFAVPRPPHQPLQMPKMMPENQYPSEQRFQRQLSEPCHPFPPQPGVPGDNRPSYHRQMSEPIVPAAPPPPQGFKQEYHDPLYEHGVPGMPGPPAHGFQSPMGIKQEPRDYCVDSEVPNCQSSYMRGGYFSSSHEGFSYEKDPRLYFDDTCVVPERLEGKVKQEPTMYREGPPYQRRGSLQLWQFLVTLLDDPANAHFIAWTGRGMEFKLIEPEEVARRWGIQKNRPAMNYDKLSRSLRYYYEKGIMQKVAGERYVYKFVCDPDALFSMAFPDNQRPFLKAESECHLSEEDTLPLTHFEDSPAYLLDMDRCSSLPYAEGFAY
Sequence of HSF1 (Q00613 whole entry): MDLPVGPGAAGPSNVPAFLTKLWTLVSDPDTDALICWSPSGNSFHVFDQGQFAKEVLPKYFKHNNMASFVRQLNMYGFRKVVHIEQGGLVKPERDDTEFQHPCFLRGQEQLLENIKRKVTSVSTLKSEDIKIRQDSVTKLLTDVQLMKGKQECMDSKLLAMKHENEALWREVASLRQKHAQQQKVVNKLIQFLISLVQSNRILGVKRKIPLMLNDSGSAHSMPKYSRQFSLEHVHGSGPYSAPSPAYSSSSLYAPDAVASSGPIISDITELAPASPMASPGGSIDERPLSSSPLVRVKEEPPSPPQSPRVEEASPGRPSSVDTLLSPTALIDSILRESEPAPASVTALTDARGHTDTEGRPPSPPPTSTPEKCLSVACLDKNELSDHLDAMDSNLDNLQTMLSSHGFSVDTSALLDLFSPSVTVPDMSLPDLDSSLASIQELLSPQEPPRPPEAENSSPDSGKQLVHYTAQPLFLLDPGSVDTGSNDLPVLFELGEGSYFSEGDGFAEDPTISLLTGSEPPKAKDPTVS
Sequence of CRX (O43186 whole entry): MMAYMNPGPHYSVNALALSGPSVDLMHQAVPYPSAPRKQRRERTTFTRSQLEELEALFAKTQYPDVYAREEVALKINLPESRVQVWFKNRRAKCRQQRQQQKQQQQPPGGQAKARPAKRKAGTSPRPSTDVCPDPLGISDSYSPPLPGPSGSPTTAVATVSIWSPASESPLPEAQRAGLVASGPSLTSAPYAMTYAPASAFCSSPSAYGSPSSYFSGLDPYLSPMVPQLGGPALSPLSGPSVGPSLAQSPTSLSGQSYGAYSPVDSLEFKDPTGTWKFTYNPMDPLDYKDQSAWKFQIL
Sequence of SPIB (Q01892 whole entry): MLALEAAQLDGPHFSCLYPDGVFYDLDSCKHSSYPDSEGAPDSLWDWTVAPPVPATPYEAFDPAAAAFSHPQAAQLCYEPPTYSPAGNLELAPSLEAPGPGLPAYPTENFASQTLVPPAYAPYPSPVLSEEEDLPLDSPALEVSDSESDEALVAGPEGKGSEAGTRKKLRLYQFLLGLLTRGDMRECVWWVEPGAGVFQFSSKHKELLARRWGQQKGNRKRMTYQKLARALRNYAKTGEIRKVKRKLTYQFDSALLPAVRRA

Sequence: CCAACT
- binding signal (FLI1): 1.26 fold enrichment (6-mer frequency, TF over GST control)
- binding signal (ELK1): 1.19 fold enrichment (6-mer frequency, TF over GST control)
- binding signal (GABPA): 1.23 fold enrichment (6-mer frequency, TF over GST control)
- binding signal (ERG): 1.26 fold enrichment (6-mer frequency, TF over GST control)
- binding signal (ELF1): 1.25 fold enrichment (6-mer frequency, TF over GST control)
- binding signal (EHF): 1.24 fold enrichment (6-mer frequency, TF over GST control)
- binding signal (SPI1): 1.14 fold enrichment (6-mer frequency, TF over GST control)
- binding signal (SPIB): 1.25 fold enrichment (6-mer frequency, TF over GST control)
- binding signal (ELK3): 1.19 fold enrichment (6-mer frequency, TF over GST control)
- binding signal (FEV): 1.27 fold enrichment (6-mer frequency, TF over GST control)
- binding signal (ETV5): 1.16 fold enrichment (6-mer frequency, TF over GST control)
- binding signal (HSF1): 1.02 fold enrichment (6-mer frequency, TF over GST control)
- binding signal (SPIC): 1.4 fold enrichment (6-mer frequency, TF over GST control)
- binding signal (ELF4): 1.29 fold enrichment (6-mer frequency, TF over GST control)
- binding signal (ELK4): 1.27 fold enrichment (6-mer frequency, TF over GST control)
- binding signal (ETV2): 1.11 fold enrichment (6-mer frequency, TF over GST control)
- binding signal (ELF3): 1.21 fold enrichment (6-mer frequency, TF over GST control)
- binding signal (CRX): 1.01 fold enrichment (6-mer frequency, TF over GST control)
- binding signal (ETV1): 1.21 fold enrichment (6-mer frequency, TF over GST control)
